Source: PubChem BioAssay (National Center for Advancing Translational Sciences (NCATS))
Tb PGK inh: qHTS Assay to Find Inhibitors of Phosphoglycerate Kinase; PGK/GAPDH coupled, Kinase-Glo luminescence, 60 min; AID 602233, 2012; hit rate 0.043% among 380,000; Phosphoglycerate kinase, glycosomal (Trypanosoma brucei brucei), P07378; Potency, µM (series often up to 57.5 µM), inactives show at the top dose activity change, negative = inhibition, actives largely listed as inhibitors; note: potency is the fitted concentration of half-maximal effect; nearly all actives have a fitted effect of over 60% in size
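Recombinant glycosomal PGK reaction used 1,3-bisphosphoglycerate generated in-well by GAPDH (100nM final) in 100mM TEA pH 7.6, 5mM MgCl2, 0.01% Tween-20. After 60 minutes at room temperature, ATP was read by Kinase-Glo Plus luminescence end-point.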
KAT2A inh: qHTS Assay for Inhibitors of GCN5L2; Histone acetyltransferase KAT2A (Homo sapiens), Q92830; GCN5L2 HAT assay, ThioGlo1 CoA-SH fluorescence; Potency, µM (top dose mostly 58.9 µM), for inactives: top-dose activity change, negative = inhibition, most hits filed as inhibitors; hit rate 0.21% among 390,000; note: potency is the fitted concentration of half-maximal effect
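Preincubate 20nM GCN5L2 with compound 15 min, RT → add 50uM ThioGlo1 + 75uM H3(1-25) + 70uM acetyl-CoA → read fluorescence 0 and 20 min. Primary qHTS; fluorescent artifacts likely.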
KCNH2 3.1 inh: qHTS for Inhibitors of KCHN2 3.1: Mutant qHTS | Potassium voltage-gated channel subfamily H member 2, brain isoform KCNH2 3.1 (human) | U2OS KCNH2 3.1, thallium flux FluxOr; stronger effect = lower value | activity change, % (tested at about 1.8 µM) | hit rate 0.95% among 340,000;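 active = maximum activity change below -70%; inconclusive = maximum activity change from -70% to -50%; inactive = maximum activity change above -50%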;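 note: thallium influx rate constant from kinetic fluorescence after stimulation buffer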
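Thallium flux via FluxOr fluorescence (Red40 quencher, 45 min loading) in U2OS cells virally expressing the KCNH2 3.1 isoform (1.77 x 10^8 /mL virus, overnight at 37 C). Rate constants from 2-min kinetic reads post-stimulation, normalised to positive and negative controls.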
RGS4 inh: Inhibitors of Regulator of G Protein Signaling (RGS) 4: qHTS | Regulator of G-protein signaling 4 (Homo sapiens), P49798 | hit rate 0.039% among 390,000 | Potency, µM (doses to about 114 µM), inactives show top-dose activity change, negative = inhibition, usual class: inhibitors | AID 504845, 2011 | Transcreener GDP fluorescence polarization, RGS4-accelerated GTP hydrolysis; note: potency is the fitted concentration of half-maximal effect; nearly all actives have a fitted effect of over 75% in size
Target sequence (P49798 whole entry, looked up): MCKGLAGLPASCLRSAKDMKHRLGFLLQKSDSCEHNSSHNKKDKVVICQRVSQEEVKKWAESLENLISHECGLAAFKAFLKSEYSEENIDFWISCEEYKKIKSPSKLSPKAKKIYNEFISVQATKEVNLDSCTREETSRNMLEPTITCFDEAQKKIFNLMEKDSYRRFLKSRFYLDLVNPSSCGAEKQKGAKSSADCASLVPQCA
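MLSMR compounds (23 nl, pin-transferred) preincubated 10 min at room temperature with a 500nM (2x) first reagent, then RGS4 at 900nM (2x) plus Transcreener GDP mix added; fluorescence polarization (620/688 nm) read before and after 90 min at 30 °C.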
Pin1 inh: qHTS Assay to Find Inhibitors of Pin1 | Pin1 FP peptide displacement, HiFluor488, 10 min | Potency, µM (titrated, usually from 115 µM), without a hit: at the highest dose activity, negative = inhibition, actives largely listed as inhibitors | hit rate 0.009% among 390,000; active = well fitted inhibition curve with a large enough effect in the polarisation, with a control signal flat, not every such curve was filed as active; inconclusive = small, poorly fitted or top-dose-only effect, or effect the other way, or a change in a side signal; inactive = no such curve, though single readings can be large or run the other way; the % refers to the polarisation; note: potency is the fitted concentration of half-maximal effect
Target sequence (Q13526 whole entry, looked up): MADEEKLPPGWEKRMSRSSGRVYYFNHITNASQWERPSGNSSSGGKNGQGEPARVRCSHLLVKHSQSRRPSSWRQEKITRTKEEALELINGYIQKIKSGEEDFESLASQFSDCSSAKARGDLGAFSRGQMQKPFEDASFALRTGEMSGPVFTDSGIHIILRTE
hERG WT inh: qHTS for Inhibitors of KCHN2 3.1: Wildtype qHTS. Voltage-gated inwardly rectifying potassium channel KCNH2 (Homo sapiens), Q12809. U2OS, BacMam KCNH2, thallium flux FluxOr; stronger effect = lower value. activity change, % at 1.84 µM. hit rate 0.37% among 340,000. AID 720551, 2013;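 active = maximum activity change below -70%; inconclusive = maximum activity change between -70% and -50%; inactive = maximum activity change above -50%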
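U2OS cells transduced with wild-type KCNH2 virus are loaded with FluxOr dye for 45 min, and thallium flux is measured in kinetic reads before and after stimulation buffer. Rate constants are normalized to DMSO controls.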
The depositor's hits bear a star; i = inactive; ? = inconclusive; . = not tested or not shown; + = active, no number; ! = not active in a repeat; [ ] = another dose, or the depositor's remark. Hits are enriched below; roughly 1.2% of the tested compounds scored in any of these assays. Unless noted, calls come from the whole dose curve; as a rule, active = well fitted curve in the direction sought with a large enough effect; inconclusive = small, poorly fitted or top-dose-only effect, or another doubt; inactive = no such curve, though single readings can be large; an effect the other way counts as inactive or inconclusive. % is set by controls: 0 for no effect and ±100 for the full control effect.

SMILES	Tb PGK inh	KAT2A inh	KCNH2 3.1 inh	RGS4 inh	Pin1 inh	hERG WT inh
O=C(NC1CCCC1)C(c1ccsc1)N(C(=O)Cc1cccs1)c1cccc(F)c1 (configuration not stated)	.	-1.4%	6.0	4.0%	2.5%	4.6
CC(=O)c1ccc(S(=O)(=O)N2Cc3ccccc3CC2C(=O)O)cc1 (configuration not stated)	-5.1%	-10.5%	13.7	-15.5%	?	-9.2
CCCCNC(=O)C(CC)Sc1nc2ccccc2c(=O)n1CCc1ccc(OC)c(OC)c1 (configuration not stated)	6.3%	3.5%	.	39.7%	-1.1%	.
COc1ccc(C2=Nn3c(nnc3-c3ccccc3OC)SC2)c(OC)c1	.	.	.	.	2.4%	.
CN1C(C(=O)c2ccccc2)=C(OC(=O)c2ccc(Br)cc2)c2ccccc2S1(=O)=O	i	-9.3%	.	-8.7%	12.6%	.
Cc1ccc(-c2c(CN3CCN(c4cccc(C)c4)C(C)C3)csc2C)cc1 (configuration not stated)	0.9%	-6.5%	.	8.8%	-0.7%	.
COc1ccc(C(=O)NC2CCCCCC2)cc1S(=O)(=O)Nc1ccc(Br)cc1	-9.0%	0.9%	-80.4*	20.7%	2.2%	-7.0
O=C(CSc1nc2c([nH]c3ccccc32)c(=O)n1-c1ccc(F)cc1)NCC1CCCO1 (configuration not stated)	6.9%	-3.3%	.	-4.5%	0.4%	.
CN1CCN(C(c2ccccc2)c2ccccc2)CC1	5.5%	0.6%	6.6	4.7%	-0.2%	0.7
O=C(Cn1cnc([N+](=O)[O-])c1)Nc1ccccc1C(F)(F)F	-4.5%	-19.5%	20.3	-35.9%[56.9 µM]	-9.9%	-74.5*
COc1ccc(-c2cc(C(=O)Nc3ccc(C(N)=O)cc3)c3ccccc3n2)cc1OC	-5.5%	-2.8%	-0.4	-25.9%	22.7%	2.6
O=C(Nc1ccccc1F)c1nc(SCc2ccccc2F)ncc1Cl	i	-4.4%	.	-6.5%	6.5%	.
O=C(NC1CCCC1)C(c1ccsc1)N(C(=O)Cc1cccs1)c1ccc(F)cc1 (configuration not stated)	7.8%[11.5 µM]	2.7%	-75.9*	12.4%	-2.6%	-6.9
CC1=C(C(=O)OCc2ccc(C)cc2)C(c2ccccc2F)CC(=O)N1 (configuration not stated)	2.2%	?	.	13.0%	3.4%	.
CC(C)C[C@@H](N)C(=O)O	.	6.5%	.	37.7µM*	.	.
Cc1cc(C)cc(NC(=O)CSc2nc3ccccc3nc2N2CCCCC2)c1	-0.3%	35.5µM*	-5.4	-0.9%	40.6%	-2.8
Fc1ccc(N2CCN(C3=Nc4cccc5cccc3c45)CC2)cc1	3.3%	-12.2%	-80.3*	16.5%	34.2%	+
CC1=C/C(=C\c2ccc(Br)o2)C(=O)O1	10µM*	-0.8%	4.8	-4.8%	?	3.8
CC(=O)Oc1ccc2cc(-c3nc4c(s3)CCc3ccccc3-4)c(=O)oc2c1	.	.	.	-1.3%	?	.
CC(C)(C)OC(=O)N[C@@H](C(=O)OC(C)(C)C)c1ccccc1	-3.2%	-4.1%	-85.5*	8.5%	-8.7%	-9.5
CCOc1ccc2nc(NC(=O)C3CCN(C(=O)c4ccco4)CC3)sc2c1	i	-2.0%	19.2	4.1%	-4.3%	-3.4
Cc1c(C(=O)NN2CCCCC2)nn(-c2ccc(Cl)cc2Cl)c1-c1ccc(I)cc1	.	9.6%	.	29.9µM*!	.	.
Cc1cc(NC(=O)CSc2nc3ccccc3c(=O)n2Cc2ccc(F)cc2)no1	-7.4%	-1.8%	-32.9	7.8%	12.5%	3.7
CC(C)(C)[C@H](NC(=O)c1ccc(N)c(Cl)c1)C(=O)N1CCC[C@H]1C(=O)N[C@H](C#N)Cc1nn[nH]n1	.	-5.0%	.	.	.	.
Fc1ccc(-c2ccc3c(c2)C2CC3CCN2Cc2ccc3c(c2)OCO3)cc1 (configuration not stated)	-1.6%	.	.	5.2%	0.6%	-36.7
SMILES	Tb PGK inh	KAT2A inh	KCNH2 3.1 inh	RGS4 inh	Pin1 inh	hERG WT inh
NC(=O)[C@@H]1CC2(CC(c3cccc(NC(=O)COc4ccc(Cl)cc4)c3)=NO2)CN1C(=O)COc1ccc(Cl)cc1 (some centres not stated)	-2.2%	-26.1%	-8.1	-19.4%	34.3%	-12.7
CS(=O)(=O)N1Cc2ccccc2CC1C(=O)O (configuration not stated)	-3.1%	-7.1%	-95.0*	2.7%	-9.3%	-11.2
O=c1c2ccccc2nnn1CSc1nc2cc(Cl)ccc2c(=O)n1Cc1ccco1	-2.8%	.	2.4	-28.5%	-7.4%	-0.2
O=C(CN1CCN(Cc2ccc(Cl)cc2)CC1)N/N=C/c1ccncc1	0.0%	-2.4%	-43.4	6.0%	2.0%	10.0
Cc1ccc(N2CCN(c3c(CN4CCCC4)c(=O)oc4ccccc34)CC2)c(C)c1	i	-5.2%	.	4.2%	0.7%	.
Cc1ccc(CCNC(=O)c2c3c(nc4ccccc24)C(=O)N(C2CCCCC2)C3)cc1	-9.3%	-6.6%	.	-20.1%	-0.5%	.
CCOc1ccc(CN2CCN(Cc3nc(C(C)C)cs3)CC2CCO)cc1 (configuration not stated)	1.2%	-17.6%	-96.1*	-4.9%	-5.5%	.
COc1ccc(Nc2cc3n(c(=O)n2)CCc2cc(OC)c(OC)cc2-3)cc1	-0.4%	-12.6%	0.5	-7.8%	0.6%	0.9
Cc1cc(NC(=O)C23CCC(C)(C(=O)O2)C3(C)C)no1 (configuration not stated)	-2.7%	1.8%	-191.3*	-5.8%	-8.2%	-22.1
Cc1cc(C(=O)N/N=C/c2ccc([N+](=O)[O-])o2)c(C)o1	-3.9%	-12.2%	-92.4*	9.0%	0.6%	-14.1
CC1CCN(CC(=O)Nc2ccccc2C(=O)NC2CC2)CC1	7.0%	2.4%	-22.7	-3.6%	4.7%	5.2
O=C(CSc1nc2ccccc2c(=O)n1Cc1ccc(F)cc1)NCc1cccs1	5.1%	0.5%	-95.3*	15.4%	2.5%	-26.2
COc1ccc(CCNC(=O)C(=O)NCC(c2ccco2)S(=O)(=O)c2ccc(F)cc2)cc1 (configuration not stated)	1.1%	5.6%	.	-6.7%	11.5%	.
O=C(Cn1cnc([N+](=O)[O-])c1)NCCc1ccccc1	3.4%	-2.2%	3.0	15.7%	3.7%	-10.0
CN1CCN(c2ncc3nc(-c4cccs4)c(=O)n(CCc4ccccc4)c3n2)CC1	.	-8.7%	.	.	.	.
COC(=O)C1=C[C@@H](C(=O)OC)C2C3=C(C(=O)[C@@]2(C)NC(=O)c2ccccc2)[C@H](c2ccccc2)n2c(=O)n(-c4ccccc4)c(=O)n2[C@@H]3C1 (some centres not stated)	.	.	.	11.9%	12.9%	.
